Data as given in PubChem BioAssay (NCATS).
Records with an inconclusive call do not appear. Where a call stands in place of a potency, no number is given. Activity calls are given as the source filed them. The call rests on the fitted dose curve; in most records, active means well fitted inhibition curve with a large enough effect; inconclusive means small, poorly fitted or top-dose-only effect; inactive means flat fitted curve, though single readings scatter.

Columns and labels:
Assay in all cases: qHTS profiling for inhibitors of Plasmodium falciparum proliferation (AID 504749); further: nearly all actives have a fitted effect of over 60% in size
Conditions in all cases: P. falciparum in erythrocytes, SYBR Green DNA, 72 h; series mostly up to 28.7 µM
CP265 = test system: CP265
Method in brief: (§1)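 Parasite proliferation within erythrocytes, 72 h exposure. Endpoint: SYBR Green I fluorescence after overnight lysis at room temperature. Controls: 0.29 uM artemisinin, DMSO.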

CP266 = test system: CP266
Method in brief: as §1

CP268 = test system: CP268
Method in brief: as §1

CP269 = test system: CP269
Method in brief: as §1

CP291 = test system: CP291
Method in brief: as §1

CP297 = test system: CP297
Method in brief: as §1

CP305 = test system: CP305
Method in brief: as §1

CP315 = test system: CP315
Method in brief: as §1

CP325 = test system: CP325
Method in brief: as §1

CP286 = test system: CP286
Method in brief: as §1
Potency means the concentration at half of the fitted maximal effect.

| Compound | Potency (CP265) | Potency (CP266) | Potency (CP268) | Potency (CP269) | Potency (CP291) | Potency (CP297) | Potency (CP305) | Potency (CP315) | Potency (CP325) | Potency (CP286) |
| --- | --- | --- | --- | --- | --- | --- | --- | --- | --- | --- |
| CCN(CC)C(=O)/C(C#N)=C/c1cc(O)c(O)c([N+](=O)[O-])c1 | inactive | inactive | inactive | inactive | inactive | inactive | inactive | inactive | inactive |  |
| Cc1cccc(C)c1NC(=O)CN1CCN(CCCC(c2ccc(F)cc2)c2ccc(F)cc2)CC1 | inactive | inactive | inactive |  | inactive |  | inactive | inactive | inactive | inactive |
| COc1c2occc2c(OC)c2c(=O)cc(C)oc12 | inactive | inactive | inactive | inactive | inactive | inactive | inactive | inactive | inactive | inactive |
| CC(=O)Oc1ccc(C(c2ccc(OC(C)=O)cc2)c2ccccn2)cc1 | inactive | inactive | inactive | inactive |  | inactive | inactive | inactive | inactive | inactive |
| CC(C)(Oc1ccc(Cl)cc1)C(=O)O | inactive | inactive | inactive | inactive |  | inactive |  | inactive | inactive | inactive |
| CC(C)NC[C@@H](O)COc1cccc2ccccc12 | 10 µM (active) | inactive | inactive |  |  | inactive |  | inactive | inactive |  |
| CC(C)(C)CC(C)(C)c1ccc(O)c(Cc2ccc(Cl)cc2Cl)c1 | 3.16 µM (active) | 4.78 µM (active) | 0.757 µM (active) | 1.51 µM (active) | 3.38 µM (active) | 1.69 µM (active) |  | 3.79 µM (active) | 3.79 µM (active) | 2.51 µM (active) |
| CCN1CCC[C@H]1CNC(=O)c1c(OC)ccc(Br)c1OC | inactive | inactive | inactive | inactive | inactive |  | inactive | inactive | inactive | inactive |
| Cc1c(C(C)C)c(=O)n(-c2ccccc2)n1C | inactive | inactive | inactive | inactive | inactive | inactive | inactive | inactive | inactive | inactive |
| NC(CO)(CO)CO | inactive | inactive | inactive | inactive | inactive |  | inactive | inactive | inactive | inactive |
| Nc1ccc(/C=C/c2ccc(N)cc2S(=O)(=O)O)c(S(=O)(=O)O)c1 | inactive | inactive | inactive | inactive | inactive | inactive | inactive | inactive | inactive | inactive |
| O=C1[C@H]2CCCC[C@H]2C(=O)N1CCCCN1CCN(c2nsc3ccccc23)CC1 | inactive | inactive | inactive | inactive | inactive |  | inactive | inactive | inactive | inactive |
| CCOc1ccc(Cc2nccc3cc(OCC)c(OCC)cc23)cc1OCC | inactive | inactive | inactive | inactive |  | inactive | inactive | inactive | inactive | inactive |
| COc1cc2c(cc1OC)C(C(C(=O)N(CCc1ccc(OC)c(OC)c1OC)CCc1ccc(OC)c(OC)c1OC)c1ccccc1)=NCC2 (stereo not given) | 7.94 µM (active) |  | 13.5 µM (active) | 6.75 µM (active) | 15.1 µM (active) | 3.38 µM (active) | 15.1 µM (active) | 13.5 µM (active) | 16.9 µM (active) | 7.94 µM (active) |
| Cc1c(C)n(Cc2ccccc2)c2ccc(C(=O)OCCN(C)C)cc12 | inactive |  | inactive | inactive | inactive | inactive | inactive | inactive | inactive | inactive |
| CC(O)(P(=O)(O)O)P(=O)(O)O | inactive | inactive |  | inactive |  |  |  | inactive |  | inactive |
| CCCCOc1cc(C(=O)NCCN(CC)CC)c2ccccc2n1 | inactive |  | inactive | inactive | inactive | inactive | inactive | inactive | inactive | inactive |
| CN(C)CCOc1ccccc1Cc1ccccc1 | 2.24 µM (active) |  |  |  |  | 4.26 µM (active) |  | inactive |  |  |
| COc1ccc(CN2CCN(C(c3ccc(F)cc3)c3ccc(F)cc3)CC2)c(OC)c1OC | 11.2 µM (active) |  |  | 15.1 µM (active) |  |  |  |  | 16.9 µM (active) | 7.08 µM (active) |
| N[C@H](CO)C(=O)O | inactive | inactive |  | inactive | inactive | inactive | inactive | inactive | inactive | inactive |
| COc1c(C)c2c(c(O)c1C/C=C(\C)CCC(=O)O)C(=O)OC2 | 3.16 µM (active) |  |  | 5.1 µM (active) | 4.05 µM (active) | 5.1 µM (active) | 4.05 µM (active) |  |  | 3.16 µM (active) |
| CCCCCCc1ccc(O)cc1O | inactive |  | inactive | inactive | inactive | inactive | inactive | inactive | inactive | inactive |
| COc1ccc(CCN2CCC(Nc3nc4ccccc4n3Cc3ccc(F)cc3)CC2)cc1 | 3.98 µM (active) |  | 4.78 µM (active) | 4.78 µM (active) | 4.26 µM (active) | 5.36 µM (active) | 4.26 µM (active) | 12 µM (active) | 4.26 µM (active) | 2.51 µM (active) |
| CC(C)=CCC1C(=O)N(c2ccccc2)N(c2ccccc2)C1=O | inactive | inactive | inactive |  |  |  |  | inactive |  |  |
| C[C@@H]1CN(CCCn2c3ccccc3c3ccccc32)C[C@H](C)N1 | 7.94 µM (active) | inactive |  |  |  |  |  | inactive |  | 12.6 µM (active) |
| CNCCC=C1c2ccccc2CCc2ccccc21 | 7.94 µM (active) |  | inactive |  |  |  |  | inactive |  |  |
| O=C1c2ccccc2C(=O)C1c1ccccc1 | inactive |  | inactive | inactive | inactive | inactive | inactive | inactive | inactive | inactive |
| CCCCCCCCCCCCCCCC[N+](C)(C)CCN(Cc1ccc(OC)cc1)c1ncccn1 | inactive |  | inactive |  |  | inactive | inactive | inactive |  |  |
| CCN(CC)C(=O)N1CCN(C)CC1 | inactive |  | inactive | inactive | inactive | inactive | inactive | inactive | inactive | inactive |
| O=C(OCCOCCO)c1ccccc1Nc1cccc(C(F)(F)F)c1 | inactive |  | inactive | inactive | inactive | inactive | inactive | inactive | inactive | inactive |
